Where “and” joins values, the source holds several entries; their conditions need not be identical. Equal entries are not always repeated. Out of some 370,000 compounds screened, about 2,800 (0.76%) were called active. For the sample, actives were picked, then their nearest neighbours and some compounds at random. Values without a mark were called inactive. No stated cut-off is given here; in the data, active means inhibition above about 21%; inactive means the rest.

Sequence of E3 ubiquitin-protein ligase UHRF1 (Homo sapiens) (Q96T88 whole entry, looked up, the tested form may be a part): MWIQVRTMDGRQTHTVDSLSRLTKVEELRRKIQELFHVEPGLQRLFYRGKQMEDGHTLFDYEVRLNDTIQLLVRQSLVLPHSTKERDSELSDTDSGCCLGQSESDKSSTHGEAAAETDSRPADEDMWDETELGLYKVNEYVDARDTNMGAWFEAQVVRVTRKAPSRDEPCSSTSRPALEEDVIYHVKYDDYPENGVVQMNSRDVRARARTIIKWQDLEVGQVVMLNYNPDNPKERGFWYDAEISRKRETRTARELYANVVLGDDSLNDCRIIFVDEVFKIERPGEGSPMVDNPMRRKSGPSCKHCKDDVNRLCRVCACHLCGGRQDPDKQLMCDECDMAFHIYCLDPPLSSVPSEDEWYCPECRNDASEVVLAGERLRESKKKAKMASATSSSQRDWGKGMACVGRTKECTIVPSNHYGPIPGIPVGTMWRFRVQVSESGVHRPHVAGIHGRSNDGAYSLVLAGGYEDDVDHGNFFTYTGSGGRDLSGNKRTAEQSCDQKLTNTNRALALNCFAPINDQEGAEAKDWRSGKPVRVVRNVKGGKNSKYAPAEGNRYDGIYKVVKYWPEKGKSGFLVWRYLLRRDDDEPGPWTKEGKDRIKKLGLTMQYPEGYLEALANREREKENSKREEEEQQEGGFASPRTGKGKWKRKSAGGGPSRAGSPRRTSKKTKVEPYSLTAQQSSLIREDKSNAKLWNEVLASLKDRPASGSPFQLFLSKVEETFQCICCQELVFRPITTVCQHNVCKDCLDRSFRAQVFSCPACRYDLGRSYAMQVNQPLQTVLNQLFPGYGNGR

The assay addresses E3 ubiquitin-protein ligase UHRF1 (Homo sapiens) (UniProt Q96T88). As to the kind of experiment: UHRF1 methylated DNA binding inhibitors, primary screen, counter-screen for MBD2 inhibitor project, biochemical, TR-FRET, human UHRF1, single concentration (AID 687016).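 Further: UHRF1 SRA domain binding a hemimethylated CpG hairpin DNA probe; 0% = median of test compound wells and 100% = reference inhibitor.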 To be noted: UHRF1 binding to methylated oligo, at 4.4 µM, hits give high values.
For the molecule `O=C(CCl)NC1CCCCN(Cc2cccc(C(F)(F)F)c2)C1=O` (stereo not given), the inhibition was 0.33%.
Regarding `COc1ccc2oc(C(=O)NCc3ccco3)c(C)c2c1`, the inhibition is -0.64%.
For the molecule `Cc1cc2c(c(=O)n1C)C(C(C)C)C(C#N)=C(N)O2` (stereo not given), the inhibition was 0.11%.
With `CCc1ccc(NC(=O)C(C)OC(=O)/C=C/c2cccc([N+](=O)[O-])c2)cc1` (stereo not given), the inhibition was 21.5% (active).
With `N[C@@H](Cc1ccccc1)C(=O)N1CCC[C@@H]1C(=O)N1CCC2CCN(S(=O)(=O)c3ccccc3)CC21` (stereo not given in full), the inhibition is 1.24%.
For `CC(C)N1CCCCC(NC(=O)C(C)(C)C)C1=O` (stereo not given), the inhibition was -1.29%.
Turning to `CC(C)CC(COCc1ccc(Cl)cc1)N1CCN(C(=O)c2ccc(C(F)(F)F)cc2)CCC1=O` (stereo not given), the inhibition is 10.1%.
To `CC(C)(C)NC(=O)C(c1cccnc1)N(C(=O)c1cnco1)c1ccc(C(C)(C)C)cc1` (stereo not given) belongs -2.85%.
Turning to `COCCCN1C(=O)C(CC(=O)NCc2cccs2)CC(C(=O)N2CCOCC2)=C1C` (stereo not given), the inhibition was 0.04%.
Take `COc1ccc(C2NC(=O)N(C)C(C)=C2[N+](=O)[O-])cc1` (stereo not given): the inhibition is 0.56%.
Consider `Cc1ccc(Cn2nnc3c(=O)n(CC(=O)N4CCCCC4)cnc32)cc1`, for which the inhibition was 0.43%.
For the molecule `CN(CC#CCC(c1ccccc1)c1ccccc1)C(C)(C)C`, the inhibition is -0.47%.
Take `CN1[C@H](Cc2ccccc2)COc2cccc(N3CCSCC3)c2S1(=O)=O`: the inhibition was 6.46%.
To `CCc1nc2ccccc2n(CCOCCOCCn2c(=O)c(CC)nc3ccccc32)c1=O` belongs 0.72%; to `CN(C(=O)COC(=O)c1cc(-c2ccco2)nc2ccccc12)C1CCS(=O)(=O)C1` (stereo not given), 52.1% (active).
Turning to `COC(=O)c1ccc2nc(-c3ccccc3)c(Cc3ccc(OC)cc3C)n2c1`, the inhibition was 22.1% (active).
Turning to `Cc1ccc(C2=CCN(C)C(=O)N2c2ccc(Cl)cc2)cc1`, the inhibition was -4.14%.
Turning to `O=C(COC(=O)c1cccc(Cl)c1)NC(=O)NCc1ccccc1`, the inhibition is -0.3%.
`CN(CCOc1ccc(CC2SC(=O)NC2=O)cc1)c1ccccn1` (stereo not given): the inhibition is 0.45% and -0.75%.
Consider `CCN(Cc1ccncc1)C(=O)CCc1ccccc1`, for which the inhibition was -1.14%.
Take `OCC(CO)(CO)NCc1ccc(-c2ccccc2)cc1`: the inhibition is 24.9% (active).
On to `CCC(=O)OCCCN1C(=O)CCC12CCC(c1ccccc1)CC2` (stereo not given), for which the inhibition is -3.69%.
For `OCc1ccc(-c2ccccc2)c(-c2ccccc2)c1`, the inhibition is -1.66%.
Regarding `COC(=O)c1nc(NC(=O)c2ccc(C(C)(C)C)cc2)n[nH]1`, the inhibition was 87.5% (active).
Regarding `CCOc1ccc(NC(=O)c2ccc(CSc3nnnn3C)cc2)cc1`, the inhibition was -0.48%.
As for `O=C(O)c1ccc(NN=CC2=C(N3CCOCC3)/C(=C/c3ccccc3)CC2)cc1`, the inhibition is 22.5% (active).
As for `O=C(CC(n1cncn1)C(Cl)(Cl)Cl)c1ccc([N+](=O)[O-])cc1` (stereo not given), the inhibition is 0.74%.
Regarding `COC(=O)[C@]12C[C@H](CC(=O)NCCc3ccccc3OC)C(=O)N(Cc3ccco3)C1=C[C@H](C(C)C)O[C@@H]2C1CC1`, the inhibition is 3.75%.
Turning to `O=C(NCc1ccco1)c1ccc([N+](=O)[O-])cc1Cl`, the inhibition is 2.58%.
Turning to `O=C(Nc1ccccc1)C1CCN(C(=O)c2ccc(Br)cc2)CC1`, the inhibition is -0.01%.
As for `COC(=O)[C@]12C[C@H](CC(=O)NCc3ccccc3)C(=O)N(CCC3=CCCCC3)C1=C[C@H](C(C)C)O[C@@H]2C1CC1`, the inhibition was 3.6%.
On to `CC(=O)c1ccccc1NC(=O)COC(=O)C1COc2ccccc2O1` (stereo not given), for which the inhibition was 6.15%.
In the case of `O=S1(=O)c2ccc(N3CCN(Cc4ccccc4F)CC3)cc2Oc2ccccc2CN1Cc1cn(Cc2ccc(Cl)cc2)nn1`, the inhibition was 3.23%.
Consider `CCOc1ccc(N(CC(=O)NCCc2ccc(F)cc2)S(=O)(=O)c2ccccc2)cc1`, for which the inhibition was 16.8%.
To `C=CCN1C(=O)[C@@H](CC(=O)N2CCN(C(=O)OCC)CC2)[C@]2(C(=O)OCC)CCCCC/C=C/12` belongs 0.51%; to `COC(=O)Cc1ccc(OCC(=O)NC2CCCC2)cc1`, 0.36%.
Consider `COc1cccc(N(C)C(=O)[C@@H](C)[C@@H](O)c2ccc3ccccc3c2)c1`, for which the inhibition is -1.4%.
As for `CCCCOCCCNC(=O)C[C@H]1C[C@@]2(C(=O)OC)C(=C[C@H](COCc3ccccc3)O[C@@H]2C)N(Cc2cccc3ccccc23)C1=O`, the inhibition is -3.11%.
The figure for `COc1ccc(CCNc2nc(-c3cccc(NC(C)=O)c3)cs2)cc1OC` is 63% (active).
To `Cc1ccc(NC(=O)c2cc(C)nn2-c2ccccc2)c(C)c1` belongs -1.23%; to `C#CCNC(=O)C[C@H]1C[C@@]2(C(=O)OC)C(=C[C@H](C(C)C)O[C@@H]2C2CC2)N(Cc2ccco2)C1=O`, 1.95%.
To `OC(c1ccccc1)C(CN1CCOCC1)c1ccccc1` (stereo not given) belongs -2.23%.
On to `Cc1ccc(C(=O)COC(=O)CCCC(=O)NC2CCCCC2)cc1[N+](=O)[O-]`, for which the inhibition is 48.1% (active).
Consider `COc1cccc(CN(C)C(=O)CC[C@H]2O[C@@H](n3cnc4c(NC(=O)c5ccccc5)ncnc43)[C@H](O)[C@@H]2O)c1`, for which the inhibition is 0.17%.
For `COc1ccc(-n2c(SCC(=O)Nc3ccc(C)c(Cl)c3)nc3ccccc3c2=O)cc1`, the inhibition was 0.63%.
On to `COc1cc(NC(=O)C2CCCN(S(=O)(=O)c3ccc(C(C)(C)C)cc3)C2)cc(OC)c1` (stereo not given), for which the inhibition was 2.42%.
For the molecule `Cc1ccc(Cn2cc(CN3[C@@H](C)COc4cc(Br)ccc4S3(=O)=O)nn2)cc1`, the inhibition was -1.6%.
On to `Cc1c(NC(=O)c2cccnc2)c(=O)n(-c2ccccc2)n1C`, for which the inhibition is 23.3% (active).
Consider `O=C(CSc1nnc(-c2ccccc2)n1Cc1ccco1)Nc1ccccc1-c1ccccc1`, for which the inhibition is -1.14%.
Turning to `CNS(=O)(=O)c1cccc(C(=O)NC2CCCc3ccccc32)c1` (stereo not given), the inhibition was -0.54%.
The figure for `COc1ccccc1C1=CC(=O)C[C@H](c2ccc(F)cc2)C1` is 1.8%; for `O=C1C=C(c2cccc(Cl)c2O)C[C@@H](c2ccc(F)cc2)C1` it is 21% (active).
As to `CCOc1ccc(N(CC(=O)NCCOc2ccccc2OC)S(=O)(=O)c2ccccc2)cc1`, the inhibition is 28% (active).
Consider `COc1nc(Oc2ccc(=O)n(C)n2)nc(N(C)C)n1`, for which the inhibition is -0.4%.
As for `COc1ccc(CCNC(=O)CN(c2ccccc2)S(=O)(=O)c2ccccc2)cc1`, the inhibition was 1.05%.
Regarding `COc1ccc(-n2c(SCC(=O)NC3CCCC3)nnc2-c2ccncc2)cc1`, the inhibition was 0.14%.
As to `CC(C)c1ccc(C(=O)OC2CCOC2=O)cc1` (stereo not given), the inhibition was 0.68%.
The figure for `Cc1cc(C)c2nc3nc(C)cc(C)c3c(N)c2c1` is 26.9% (active).
For `COc1ccc(Cn2cc(CN3[C@@H](CC(C)C)COc4cc(Br)ccc4S3(=O)=O)nn2)cc1`, the inhibition is -1.35%.
Take `CCCCOCCCNC(=O)C[C@H]1C[C@@]2(C(=O)OC)C(=C[C@H](C(C)(C)C)O[C@@H]2C)N(CCc2ccc(OC)c(OC)c2)C1=O`: the inhibition was -0.73%.
Consider `CCCCOc1ccc(C(=O)NCc2ccco2)cc1`, for which the inhibition is 25% (active).
For `COCC(=O)N(C)C[C@H]1Oc2cc(Br)ccc2S(=O)(=O)N([C@H](C)CO)C[C@H]1C`, the inhibition was 0.32%.
To `C=CCN1C(=O)[C@H](CC(=O)NCCCN2CCCC2=O)[C@@]2(C(=O)OCC)CCCC=C12` belongs 1.86%.
Turning to `COC(=O)C(C)Oc1ccc2c(-c3cccc([N+](=O)[O-])c3)cc(=O)oc2c1` (stereo not given), the inhibition was -2.28%.
The figure for `Cc1cc([N+](=O)[O-])nn1CCCC(=O)Nc1cccnc1Cl` is 1.45%.
With `C=CCN1C(=O)[C@@H](CC(=O)NCC2CCCCC2)[C@]2(C(=O)OC)CCCCC=C12`, the inhibition was -2.02%.
As for `OC(C#CCN1CCOCC1)(c1ccccc1)C1CCCCC1` (stereo not given), the inhibition is 1.93%.
For the molecule `Cc1ccc(S(=O)(=O)NC(C)C(=O)NCc2ccc(Cl)cc2)cc1` (stereo not given), the inhibition is 0.66%.
With `COP(=O)(O)CNC(=O)OCc1ccccc1`, the inhibition is -1.09%.
As for `CCCC1=Nc2cc(C(=O)NCc3ccco3)ccc2Sc2ccccc21`, the inhibition was 0.66%.

The values are drawn from PubChem BioAssay AID687016 (The Scripps Research Institute Molecular Screening Center, 2013).
